# PME-1 primary = PME-1 (human) inhibition; Q9Y570; actives 0.53% (n = 320,000); inhibition, % at 5.9 µM; recombinant PME-1, FP-Rh probe fluorescence polarization; AID 2130;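 active means inhibition above the campaign mean of all compounds plus 3 SD, cut at about 26% in these data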;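 further: competitive labeling of PME-1 active site by serine hydrolase directed probe; 0% = PME-1 with DMSO and 100% = wells lacking PME-1 enzyme; inhibitors block probe labeling so polarization falls and inhibition rises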
# Fam108B counter = blocks mouse Fam108B hydrolase in RBBP9 counter-screen. actives 0.33% (n = 300,000). recombinant Fam108B, FP-Rh probe fluorescence polarization. AID 1947. inhibition, % at 9.51 µM;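 active means inhibition above the screen mean inhibition plus 3 SD, computed separately per campaign, cut at about 18% in these data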;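 further: inhibitors lower polarization as less probe binds the enzyme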
# LYPLA1 counter = LYPLA1 (human) inhibition in PME1 counter-screen. recombinant LYPLA1, FP-Rh probe fluorescence polarization. AID 2174. actives 0.16% (n = 320,000). O75608. inhibition, % at 5.9 µM;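 active means inhibition above the mean of all tested compounds plus 3 SD, set per campaign, cut at about 14% in these data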;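 further: inhibitors block serine hydrolase probe labeling of LYPLA1 so polarization falls; 0% = enzyme with DMSO and 100% = wells lacking LYPLA1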
# GSTO1 counter = GSTO1 inhibition, counter-screen for RBBP9 inhibitors; inhibition, % at 5.96 µM; actives 1.1% (n = 300,000); recombinant GSTO1, activity-based probe fluorescence polarization; P78417;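 active means inhibition above the campaign mean inhibition plus 3 SD, cut at about 35% in these data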;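 further: 0% = GSTO1-1 with DMSO and 100% = wells lacking GSTO1-1 enzyme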
# PAD4 FP inh = inhibitors of human PAD4; Q9UM07; recombinant PAD4, RCA probe fluorescence polarization; inhibition, % at 6.36 µM; actives 0.41% (n = 330,000); AID 485272;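 active means percent inhibition above a cutoff equal to the mean of all tested compounds plus 3 SD, cut at about 15% in these data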;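 further: 0% = PAD4 with RCA probe and DMSO and 100% = probe without PAD4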
# Target sequence (Q9UM07 whole entry, looked up): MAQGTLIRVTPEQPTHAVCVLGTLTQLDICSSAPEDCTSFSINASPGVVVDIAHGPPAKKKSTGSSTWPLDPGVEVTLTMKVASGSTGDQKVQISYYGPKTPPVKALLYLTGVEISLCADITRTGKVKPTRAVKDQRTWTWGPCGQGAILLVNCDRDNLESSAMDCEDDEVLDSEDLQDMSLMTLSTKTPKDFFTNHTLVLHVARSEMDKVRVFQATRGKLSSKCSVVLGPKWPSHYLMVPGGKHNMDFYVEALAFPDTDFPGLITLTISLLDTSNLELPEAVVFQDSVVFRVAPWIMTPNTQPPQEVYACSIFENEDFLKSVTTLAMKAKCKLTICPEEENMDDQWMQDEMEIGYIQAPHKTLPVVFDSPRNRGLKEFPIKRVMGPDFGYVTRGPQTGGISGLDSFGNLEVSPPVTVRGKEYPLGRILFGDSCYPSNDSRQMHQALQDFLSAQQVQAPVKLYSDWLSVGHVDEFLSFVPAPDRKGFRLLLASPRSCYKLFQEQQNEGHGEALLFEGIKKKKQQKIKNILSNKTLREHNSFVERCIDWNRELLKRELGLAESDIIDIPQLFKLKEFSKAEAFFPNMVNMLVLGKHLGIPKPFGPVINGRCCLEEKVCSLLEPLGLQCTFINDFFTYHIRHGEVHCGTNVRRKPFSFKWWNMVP
# LYPLA2 inh = LYPLA2 (human) inhibition in PME1 counter-screen; actives 0.38% (n = 320,000); recombinant LYPLA2, FP-Rh probe fluorescence polarization; AID 2177; O95372; inhibition, % at 5.9 µM;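 active means inhibition above the screen-wide mean plus 3 SD, limit set per campaign, cut at about 26% in these data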;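 further: 0% = LYPLA2 with DMSO and 100% = wells lacking LYPLA2 enzyme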
# GSTO1 confirm = confirmation of human GSTO1 inhibitors; actives 54% (n = 2,400); recombinant GSTO1, probe fluorescence polarization; inhibition, % at 5.96 µM; AID 2176; shares compounds with GSTO1 counter;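 active means inhibition above the primary screen's cutoff, its mean inhibition plus 3 SD, cut at about 35% in these data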;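 further: loss of polarization as inhibitors block binding of rhodamine sulfonate ester activity probe; 0% = GSTO1 with DMSO and 100% = wells lacking GSTO1 enzyme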
# GSTO1 ABPP inh = blocks recombinant human glutathione S-transferase omega 1. shares compounds with GSTO1 counter. recombinant GSTO1, gel ABPP SE-Rh probe fluorescence. inhibition, % at 1 µM. actives 30% (n = 130). AID 463110;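 active means inhibition of the enzyme GSTO1 above about 75%, limit read from the data; inactive means inhibition below that limit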
# * marks the source's active call; other numbers are inactive results; / = no result shown. A selection: hits, their analogues and other compounds. The true share with any hit is near 1.8%.
SMILES,PME-1 primary,Fam108B counter,LYPLA1 counter,GSTO1 counter,PAD4 FP inh,LYPLA2 inh,GSTO1 confirm,others
Cc1cnc(NC(=O)C2CC(=O)N(c3cccc(Cl)c3)C2)s1 (stereo unspecified),0.8,-4.3,-0.5,-4.7,1.8,1.1,/,
Cc1cccc([C@@H]2[C@@H]3C(=O)N(Cc4ccccc4)C(=O)[C@@H]3[C@]3(Cc4ccc(Cl)cc4)C(=O)N(c4cccc(Br)c4)C(=O)N23)c1,-1.4,-10.7,-3.0,70.5*,-0.7,2.5,1.7,
COc1ccc2nc(-c3ccccc3)cc(C(=O)OCC(=O)N3CC(C)OC(C)C3)c2c1 (stereo unspecified),-0.8,/,-10.4,/,-1.4,-5.7,/,
CCN(CC)c1ccc(N=Cc2ccc([N+](=O)[O-])o2)cc1,9.6,11.4,-3.4,72.7*,8.4,6.5,9.9,
CN(C)c1ccc(S(=O)(=O)NCC(=O)NCc2ccccc2)cc1[N+](=O)[O-],5.0,4.2,0.7,6.0,2.2,11.9,/,
CC(CCc1ccccc1)NC(=O)COC(=O)C1CCC(C(C)(C)C)CC1 (stereo unspecified),-1.1,1.7,-8.7,41.7*,1.2,-4.5,31.2,
COc1ccc(-n2nc3c(c2NC(=O)CCl)CSC3)cc1,-0.6,-4.2,1.9,87.6*,-2.4,0.0,91.5*,
COc1cccc(N2CCN(C(=O)C3CCC(=O)N(C4CCCCCC4)C3)CC2)c1 (stereo unspecified),-3.6,1.8,-1.1,3.4,-2.9,-0.1,/,
O=[N+]([O-])c1ccccc1N(CC1CO1)S(=O)(=O)c1ccccc1 (stereo unspecified),-1.1,1.9,0.8,81.4*,-1.3,-3.1,94.0*,GSTO1 ABPP inh=12.0
CCOc1ccccc1OCCC(=O)N1CCN(S(=O)(=O)c2ccccc2[N+](=O)[O-])CC1,3.6,/,-3.9,/,-0.1,-4.0,/,
CN(CC(=O)Nc1c(Cl)cccc1Cl)C(=O)c1cc2ccccc2cc1O,7.4,-2.4,0.2,8.7,-0.9,-1.9,/,
Cc1ccc(S(=O)(=O)N2CCCCC2)cc1NS(=O)(=O)c1cccc(C(=O)O)c1,-5.1,1.1,-0.8,38.6*,2.0,1.5,31.6,
CCOC(=O)Nc1nnc(-c2ccccc2OC)s1,1.9,14.8,4.8,-5.9,5.9,-1.7,/,
CCOc1ccc(NC(=O)CN(C)C(=O)C2CC(=O)N(Cc3ccco3)C2)cc1OCC (stereo unspecified),6.4,/,-0.6,/,3.2,-0.2,/,
O=c1c(=Nc2ccccc2O)c(=O)c2ccccc12,-0.6,0.8,-1.0,68.5*,-17.3,-2.5,24.6,
Cc1nc(-c2ccc(O)c(O)c2)cs1,-10.0,13.9,0.6,41.7*,5.5,7.2,7.0,
O=C(/C=C/c1ccc(O)c(O)c1)NC(=O)c1ccccc1O,-11.0,-5.7,-3.5,55.4*,1.1,-5.3,32.5,
Oc1cccc(/C=N/NC(=S)NCCN2CCOCC2)c1O,-6.9,-1.2,1.4,88.4*,-3.9,-4.1,58.2*,
O=Nc1c(O)c2ccccc2c2ccccc12,35.4*,14.5,-0.3,78.0*,-1.7,1.3,80.7*,
COCC(C)NC(=O)c1cc(-c2ccc(OC)c(OC)c2)on1 (stereo unspecified),-3.3,2.3,-1.4,52.6*,-1.1,4.8,4.0,
COc1ccc([N+](=O)[O-])cc1N(CC1CO1)S(=O)(=O)c1ccc(C)cc1 (stereo unspecified),4.9,1.0,1.3,87.6*,2.3,0.7,98.2*,GSTO1 ABPP inh=44.0
COCCNC(=O)c1c(N)n(CCC2=CCCCC2)c2nc3ccccc3nc12,11.8,7.5,2.7,42.0*,-11.2,-3.1,3.7,
COc1ccc(S(=O)(=O)N2CCCCCC2)cc1NC(=O)CN1C(=O)CNC1=O,/,/,/,/,0.6,/,/,
CC(=O)Nc1ccc(NC(=O)Nc2ccc3c(c2)N(C)C(=O)CS3)cc1,22.1,4.0,-1.9,2.9,-6.6,8.6,/,
Cc1ccc(NC(=O)CCc2nc3ccccc3c(=O)[nH]2)cc1S(=O)(=O)N1CCOCC1,4.6,4.1,-1.6,15.3,-0.6,5.9,/,
SMILES,PME-1 primary,Fam108B counter,LYPLA1 counter,GSTO1 counter,PAD4 FP inh,LYPLA2 inh,GSTO1 confirm,others
CCN1CCc2c(sc(NC(=O)Cc3ccccc3)c2C(N)=O)C1,0.0,-0.2,-1.6,0.2,-0.6,-3.5,/,
CCOC(=O)c1[nH]c2ccc(OC)cc2c1NC(=O)CN1CCc2ccccc2C1,6.6,-0.2,-5.0,51.3*,-4.0,-0.7,1.4,
C[C@@H]1O[C@@H](Oc2c(-c3cc(O)c(O)c(O)c3)oc3cc(O)cc(O)c3c2=O)[C@H](O)[C@H](O)[C@H]1O,-32.0,-7.4,-12.7,54.3*,-0.1,-27.1,15.8,
O=C(O)c1ccc2cccc(O)c2n1,-2.6,2.5,-1.9,39.2*,-0.9,-0.6,22.2,
CC(=O)c1ccc(S(=O)(=O)Nc2ccc(N3CCOCC3)cc2)cc1,1.9,-4.1,-8.2,17.8,-0.2,-3.4,/,
COc1cccc(Nc2nc(-c3ccc(O)cc3)cs2)c1,9.7,8.5,-2.9,-5.1,2.4,-1.6,/,
O=C(CNC(=O)c1cccnc1)N=Nc1c(O)[nH]c2c(Br)cc(Br)cc12,0.9,2.2,-2.4,85.0*,-2.0,1.6,40.6*,
CC(C)Cc1ccc(CN2CCCC(NC(=O)c3cccc(-n4cnnc4)c3)C2)cc1 (stereo unspecified),-1.7,1.4,-4.8,2.0,-2.7,-9.2,/,
COc1ccccc1/C=C/CN1CCC(Oc2ccc(C(=O)N3CCCC3)cc2)CC1,-0.8,3.1,3.5,9.4,-2.3,17.1,/,
CCOc1cc(CNc2ccc(S(N)(=O)=O)cc2)cc(Cl)c1OC,1.4,3.8,3.8,-2.4,-4.0,7.5,/,
O=C(CCCn1c(SCC(=O)c2ccc(O)c(O)c2)nc2ccccc2c1=O)NCC1CCCO1 (stereo unspecified),2.6,-2.8,0.4,43.7*,-4.2,2.2,9.2,
CC(C)(O)CC[C@@H](O)[C@](C)(O)[C@H]1CC[C@@]2(O)C3=CC(=O)[C@@H]4C[C@@H](O)[C@@H](O)C[C@]4(C)[C@H]3CC[C@]12C,-6.1,-4.2,0.5,38.9*,-0.8,-0.8,6.8,
O=C(CCl)N1CCN(S(=O)(=O)c2ccc3ccccc3c2)CC1,4.3,-1.1,4.0,86.9*,0.3,15.8,94.0*,GSTO1 ABPP inh=88.0*
Cc1cccc(C)c1NC(=S)N=Nc1c(O)n(C)c2ccc(S(=O)(=O)N3CCOCC3)cc12,-5.2,1.8,-2.5,0.7,-4.1,-1.2,/,
O=C(Nc1ccc2c(c1)OCO2)NC1(C(F)(F)F)Oc2ccccc2O1,-0.5,8.4,1.2,47.8*,-2.0,6.1,2.9,
Oc1ccc(-c2csc(-c3ccccc3)n2)cc1O,-16.8,4.4,-11.3,38.5*,1.1,-6.3,2.0,
CC(=O)C1=C(c2ccccc2)NC(=S)NC1c1ccc(O)c(O)c1 (stereo unspecified),3.6,-2.5,-0.3,45.3*,-0.5,4.0,7.3,
COc1ccc(CCn2c(N)c(C(=O)NCc3ccco3)c3nc4ccccc4nc32)cc1OC,9.3,7.4,-4.6,51.7*,-15.8,-5.9,0.4,
CCOc1ccc(NC(=O)C2C(C(=O)O)C3(Cl)C(Cl)=C(Cl)C2(Cl)C3(Cl)Cl)cc1 (stereo unspecified),-1.2,3.5,2.5,43.7*,1.9,2.3,30.0,
CC1=NN(c2ccc(C)c(C)c2)C(=O)C1C(c1cccc(O)c1)C1C(=O)N(c2ccc(C)c(C)c2)N=C1C (stereo unspecified),33.6*,9.8,-2.2,50.6*,76.8*,9.8,32.5,
